From PubChem BioAssay
ALR H2O2 inh = inhibitors of human sulfhydryl oxidase ALR; P55789; purified ALR, DTT oxidation, H2O2 HRP-luminol luminescence; inhibition, % (concentration not given with the values); actives 3.8% (n = 290,000); AID 485317;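 active = mean replicate inhibition above about 79%, with every replicate also reaching it, limit read from the data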
Target sequence (P55789 whole entry, looked up): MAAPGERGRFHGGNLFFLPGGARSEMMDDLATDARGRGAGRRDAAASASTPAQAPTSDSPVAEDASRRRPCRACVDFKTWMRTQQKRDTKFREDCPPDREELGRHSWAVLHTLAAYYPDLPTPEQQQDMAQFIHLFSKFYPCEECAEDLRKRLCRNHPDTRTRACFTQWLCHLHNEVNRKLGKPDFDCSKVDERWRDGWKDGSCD
HDAC3 inh = blocks human histone deacetylase 3. O15379. recombinant HDAC3, fluorogenic peptide/trypsin coupled, fluorescence. inhibition, % at 8.3 µM. actives 0.15% (n = 320,000). AID 2718; in the data active = inhibition above about 26%, passing the limit was not always enough
Efflux pump inh = antifungal efflux pump inhibition, Nile Red retention; S. cerevisiae Candida pump triplex; inhibition, % at 10 µM; actives 0.44% (n = 330,000);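 active = plate passing quality check with inhibition over a set limit, or well fluorescence over plate mean plus 4 SD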;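 note: Nile Red retained in pooled yeast measured as flow cytometry median fluorescence; 0% = buffer negative control and 100% = Enniatin B positive control; higher means more Nile Red kept so more efflux inhibition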
Rce1 inhib = inhibitors of yeast Ras-converting enzyme | yeast membranes, quenched prenylated peptide cleavage fluorescence | calls only | actives 0.27% (n = 290,000) | AID 2563;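 active = fall in fluorescence gain of 50% or more versus controls, with final raw signal at or below 3038400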;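 note: plate controls were neutral control wells for no effect and wells lacking membranes for full effect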
Target sequence (Q03530 whole entry, looked up): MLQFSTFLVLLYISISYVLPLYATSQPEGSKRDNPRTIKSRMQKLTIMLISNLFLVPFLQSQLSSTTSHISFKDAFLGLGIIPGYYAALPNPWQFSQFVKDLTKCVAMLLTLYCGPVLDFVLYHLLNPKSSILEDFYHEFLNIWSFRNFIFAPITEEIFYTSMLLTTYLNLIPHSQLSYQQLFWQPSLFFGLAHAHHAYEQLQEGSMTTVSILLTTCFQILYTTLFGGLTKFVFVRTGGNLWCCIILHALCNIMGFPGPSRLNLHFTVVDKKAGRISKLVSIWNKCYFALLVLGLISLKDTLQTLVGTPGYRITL
GRK2 aptamer HTS = blocks RNA aptamer binding to human GRK2 | actives 0.59% (n = 330,000) | bead flow cytometry, FAM-aptamer displacement from GRK2 | P25098 | AID 488847 | inhibition of aptamer binding, % at 10 µM;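 active = inhibition of aptamer binding above 40%, roughly 3 SD of noise, on plates passing a quality check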;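 note: median bead fluorescence of bound FAM aptamer so fluorescent compounds give negative values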
Rtt109 Vps75 = inhibitors of Candida albicans Rtt109/Vps75 histone acetyltransferase | Q5AAJ8 | purified Rtt109/Vps75, ThioGlo CoA-SH fluorescence, 4 h | inhibition, % at 34.9 µM | actives 0.16% (n = 330,000);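 active = inhibition of at least 50% in every replicate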
* marks the source's active call; other numbers are inactive results; i = inactive; · = no result given; + = active, no number. Shown are actives, neighbours in structure and some others; about 4.5% of the full set was active somewhere.

SMILES	ALR H2O2 inh	HDAC3 inh	Efflux pump inh	Rce1 inhib	GRK2 aptamer HTS	Rtt109 Vps75
COc1ccc(C2Nc3ccccc3NC3=C2C(=O)CC(C)(C)C3)cc1O (stereo not drawn)	·	1	0	i	1	11
Cc1csc(Nc2ccc(C(=O)O)cc2)n1	·	·	0	i	0	28
CC1=C([N+](=O)[O-])C(c2ccccc2Cl)NC(=O)N1C (stereo not drawn)	46	4	0	i	·	6
Cc1cccc(-c2nc(CS(=O)CC(=O)N3CCc4ccccc4C3)c(C)o2)c1 (stereo not drawn)	·	2	0	i	0	-7
COC(=O)c1cccc(NC(=S)N2CCN(c3ccccc3F)CC2)c1	-6	-12	0	i	0	-6
COc1ccc(NC2c3ccccc3C(=O)N2Cc2ccco2)cc1OC (stereo not drawn)	100*	-2	0	i	1	4
CCCC(=O)N(c1ccc2oc(=O)sc2c1)S(=O)(=O)c1cccs1	4	7	0	·	2	124*
CSCCC(NC(=O)COc1ccccc1)C(=O)OC(C)C(=O)Nc1ccccc1C (stereo not drawn)	1	7	0	i	0	16
CC(C)c1c(C(=O)N/N=C/c2cccc3ccccc23)nnn1-c1nonc1N	17	-2	0	+	0	3
O=C(NCC(c1ccco1)N1CCN(c2ccccc2)CC1)OCc1ccccc1 (stereo not drawn)	23	-7	0	i	0	6
Cc1cccc(NC(=O)CSCC(=O)Nc2ccccc2C(=O)NC2CC2)c1	-14	5	0	i	2	-6
COc1cc(/C=N/Nc2nc3ccccc3[nH]2)cc(Br)c1OCC(=O)N(C)C	99*	2	0	i	4	6
CN(C)CCNC(=O)C(=O)NCC(c1ccc2c(c1)OCO2)N1CCN(c2ccc(F)cc2)CC1 (stereo not drawn)	99*	2	0	i	0	1
O=C(O)c1cccc(S(=O)(=O)Nc2cccc(S(=O)(=O)Nc3ccc(Br)cc3)c2)c1	·	·	·	·	·	4
COc1cc(OC)cc(-c2c(-c3cccs3)c3cc(-c4ccc(N(C)C)nc4)ccc3n2C)c1	-4	-1	0	·	0	-4
CCOc1ccc(NC(=O)CSc2nccn2Cc2ccco2)cc1	-13	9	0	i	0	17
CC1C/C(=N/NC(=O)c2cccc(F)c2)c2ccc(O)cc2C1 (stereo not drawn)	99*	13	0	i	0	-10
O=CNc1ccc2c(c1)Cc1cccc(NC=O)c1-2	·	·	·	·	·	2
O=C(CSCC(=O)Nc1nc(-c2ccc3c(c2)OCO3)cs1)Nc1nccs1	99*	3	0	i	0	-8
CCS(=O)(=O)Nc1c(C(=O)OC)[nH]c2ccccc12	60	12	0	i	3	-12
CCc1ccccc1N1CSC2=C(C#N)C(c3ccccc3F)CC(=O)N2C1 (stereo not drawn)	-24	10	0	i	0	2
O=C(CN1CCc2ccccc21)NCc1ccc2c(c1)OCO2	99*	-2	1	i	1	·
CCC(=O)N1CCN=C1SCc1ccccc1Cl	100*	0	0	i	0	13
O=C1CC(NNC(=O)c2cccc(F)c2)C(=O)N1 (stereo not drawn)	92*	3	0	i	3	-15
CCCC(C)NC(=O)Cc1ccc(Br)cc1 (stereo not drawn)	95*	-2	0	i	2	-21
SMILES	ALR H2O2 inh	HDAC3 inh	Efflux pump inh	Rce1 inhib	GRK2 aptamer HTS	Rtt109 Vps75
COc1cc(/C=C2\SC(=S)N(NC(=O)c3ccc(O)c(OC)c3)C2=O)ccc1O	·	7	0	i	3	7
Cc1cc(-c2ccccc2)nc(Nc2nc3c(C)cccc3c(=O)[nH]2)n1	·	·	·	·	·	-7
C=CCOc1ccc(-c2n[nH]c(=S)o2)cc1	28	-12	0	+	0	1
CC(=O)Nc1ccc(-c2csc(-c3cccnc3)n2)cc1	37	0	0	i	0	4
COc1ccc(/C=C/C(=O)NC(=S)NNC(=O)c2c(-c3ccccc3)noc2C)cc1	-2	7	0	i	0	2
C/C(=N\NC(=S)Nc1c(C)cccc1C)c1ccc(O)cc1	87*	2	0	i	0	-19
O=C1OCCC1Sc1nc2ccccc2s1 (stereo not drawn)	98*	1	0	i	2	-1
CCC(=O)Nc1cccc2cccnc12	-3	-3	0	i	4	·
O=C(COc1ccccc1)N1CCN=C1SCc1cccnc1	100*	2	0	i	1	-8
O=C(N/N=C\c1ccc2c(c1)OCO2)c1cncc(Br)c1	1	0	0	i	0	-9
COc1ccc(CCN(C)Cc2ccc(OCc3ccccc3)c(OC)c2)cc1OC	99*	3	0	i	0	1
COc1cccc(/C=C2/Sc3ccc(C(=O)NCCN4CCCC4)cc3NC2=O)c1	-12	9	0	i	0	55*
CCc1nc(SCC(=O)N2c3ccccc3Sc3ccccc32)c2ccccc2n1	-10	4	0	i	0	8
Cc1ccccc1Nc1nnc(SCC(=O)c2c(N)n(C3CC3)c(=O)[nH]c2=O)s1	·	·	·	·	·	-20
CCOc1ccc(/C(O)=C2/C(=O)C(=O)N(c3nc(C)c(C)s3)C2c2ccco2)cc1 (stereo not drawn)	0	4	0	i	14	4
O=c1[nH]c(/C=C\c2cccc(Cl)c2)nc(O)c1[N+](=O)[O-]	98*	-3	0	i	10	-7
CCOC(=O)NC(=O)/C(C#N)=N\Nc1cccc(OC)c1	98*	6	0	i	1	1
COc1ccc(S(=O)(=O)n2cnc3ccccc32)cc1	·	-6	0	i	0	7
O=C(O)c1cc(S(=O)(=O)Nc2ccc(N3CCCCC3)cc2)ccc1Cl	98*	-4	0	i	0	3
COc1cccc(-c2nc(CS(=O)(=O)CC(=O)Nc3c(C)cccc3C)c(C)o2)c1	11	-1	0	i	2	7
O=C(CSc1ncc(-c2ccccc2)[nH]1)Nc1cccc(O)c1	99*	5	0	i	4	6
Cc1ccccc1CNc1nnnn1C	-8	-5	0	i	0	-1
C=CCOC(=O)c1cc(-c2ccc(/C=C3\C(=O)NC(=O)C(C#N)=C3C)o2)ccc1Cl	·	·	·	·	·	-14
COC(=O)c1sc(N2C(=O)C(O)=C(C(=O)c3ccc(C)o3)C2c2ccc([N+](=O)[O-])cc2)nc1C (stereo not drawn)	70	-4	0	i	1	17
